Measured values reported in PubChem BioAssay (EPA / NIEHS).
The source made the active and inactive calls. How the source made its calls: active means hit-call score of the fitted dose curve at least 0.9, where 1 is the maximum; inactive means score below 0.9.

The compounds below were run against Signal transducer and activator of transcription 3 (Homo sapiens) (UniProt P40763) (assay: ATG_STAT3_CIS: Attagene CIS-FACTORIAL HepG2 Assay for human Signal Transducer and Activator of Transcription 3 (STAT3) (AID 2282963)). Settings: HepG2, Attagene cis-factorial STAT3 reporter transcription; actives raise or lower the signal.
Method: ATG_CIS is a cell-based, multiplexed-readout assay that uses HepG2, a human liver cell line, with measurements taken at 24 hours after chemical dosing in a 24-well plate.ATG_STAT3_CIS is one of 52 assay component(s) measured or calculated from the ATG_CIS assay. It is designed to make measurements of mRNA induction, a form of inducible reporter, as detected with fluorescence intensity signals by Reverse transcription polymerase chain reaction (RT-PCR) and Capillary electrophoresis technology.Data from the assay component ATG_STAT3_CIS was analyzed into 1 assay endpoint. This assay endpoint, ATG_STAT3_CIS, was analyzed with bidirectional fitting relative to DMSO as the negative control and baseline of activity. Using a type of inducible reporter, measures of mRNA for gain or loss-of-signal activity can be used to understand the reporter gene at the transcription factor-level as they relate to the gene STAT3. Furthermore, this assay endpoint can be referred to as a primary readout, because this assay has produced multiple assay endpoints where this one serves a reporter gene function. To generalize the intended target to other relatable targets, this assay endpoint is annotated to the dna binding intended target family, where the subfamily is stat protein.
Human liver HepG2 cells are transiently transfected with multiple reporter transcription units (MRTUs) in 6-well plates using FuGene 6 reagent (Roche; 3 ml FuGene/1 mg DNA). The MRTU constructs are regulated by a cis-regulating element (promoter). […] A major difference between the CIS and TRANS system is that in CIS activities of endogenous TFs are measured, whereas the TRANS assay evaluates changes in activities of exogenous, chimeric NR-Gal4 proteins. […] At the end of 24 hour incubation, total RNA was isolated using TriZol reagent (Invitrogen). The isolated RNA is then reverse-transcribed using oligo(dT) primer and Mo-MLV reverse transcriptase (Invitrogen) with DNAse I (Ambion) treatment for 30 min. The one-tenth of the produced cDNA was amplified by PCR using Taq DNA polymerase (Invitrogen) and two reporter sequence-specific primers. The PCR products were fluorescently labeled by primer extension with 6-arboxyfluorescein (6-FAM) 5'-labeled reporter sequence-specific primer (2 min at 95 C, 20 s at 68 C and 10 min at 72 C) and these products were digested with 5U of HpaI (New England Biolabs) for 2h at 37 C. The fragments were purified using Qiaquick PCR columns (Qiagen), analyzed on an ABI 3130xL genetic analyzer (Applied Biosystems) with peak positions identified by using a set of X-rhodamine (ROX)-labeled MapMarker1000 molecular weight standards (BioVentures). The raw capillary electrophoresis data was processed using Attagraph software (Attagene).

Chain of Signal transducer and activator of transcription 3 (Homo sapiens) (P40763 whole entry, looked up): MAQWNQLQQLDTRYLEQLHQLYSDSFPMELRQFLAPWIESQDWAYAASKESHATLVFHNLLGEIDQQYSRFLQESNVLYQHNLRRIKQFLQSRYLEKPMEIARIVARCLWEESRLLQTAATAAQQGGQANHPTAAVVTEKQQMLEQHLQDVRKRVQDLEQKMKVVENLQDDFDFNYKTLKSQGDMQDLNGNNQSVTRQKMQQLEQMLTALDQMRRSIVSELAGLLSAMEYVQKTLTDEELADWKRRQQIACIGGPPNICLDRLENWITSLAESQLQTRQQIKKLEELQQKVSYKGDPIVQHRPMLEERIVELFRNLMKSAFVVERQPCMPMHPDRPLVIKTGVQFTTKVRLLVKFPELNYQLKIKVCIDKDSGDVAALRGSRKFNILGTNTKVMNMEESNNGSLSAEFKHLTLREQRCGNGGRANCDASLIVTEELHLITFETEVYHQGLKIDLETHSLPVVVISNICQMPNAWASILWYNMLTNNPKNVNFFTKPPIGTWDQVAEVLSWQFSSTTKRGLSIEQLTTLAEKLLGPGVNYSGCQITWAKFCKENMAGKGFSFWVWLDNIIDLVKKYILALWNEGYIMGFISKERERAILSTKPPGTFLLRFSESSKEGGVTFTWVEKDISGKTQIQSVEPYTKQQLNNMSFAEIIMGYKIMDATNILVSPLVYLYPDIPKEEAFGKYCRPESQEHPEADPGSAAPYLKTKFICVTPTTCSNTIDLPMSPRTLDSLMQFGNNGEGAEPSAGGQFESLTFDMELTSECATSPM

SMILES | outcome | AC50
N#Cc1ccc(CC(=NNC(=O)Nc2ccc(OC(F)(F)F)cc2)c2cccc(C(F)(F)F)c2)cc1 | inactive | –
O=C[C@H](O)[C@H](O)[C@H](O)CO | inactive | –
Sc1nc(S)nc(S)n1 | inactive | –
CCN(CC)c1ccc(C(=C2C=CC(=[N+](CC)CC)C=C2)c2ccc(S(=O)(=O)O)cc2S(=O)(=O)[O-])cc1 | inactive | –
CCCCC(CC)COC(=O)/C=C\C(=O)OCC(CC)CCCC (stereo not given) | inactive | –
O=C(O)c1cn(-c2ccc(F)cc2)c2cc(N3CCNCC3)c(F)cc2c1=O | inactive | –
O=c1oc(=O)c2cc3c(=O)oc(=O)c3cc12 | inactive | –
NC(=O)c1ccccc1Cl | inactive | –
CNC[C@H](O)c1cccc(O)c1 | inactive | –
C=CC(=O)OCC(O)COc1ccccc1 (stereo not given) | inactive | –
CCCc1ccccc1O | inactive | –
C=CC(C)(CCC=C(C)C)OC=O (stereo not given) | inactive | –
Cc1ccc2ccccc2n1 | inactive | –
Cc1ccc2n[nH]nc2c1 | inactive | –
COc1nc(C)nc(N)n1 | inactive | –
COc1ccc(OC)c(OC)c1 | inactive | –
CC(C)CCCCCCCOC(=O)c1ccc(C(=O)OCCCCCCCC(C)C)c(C(=O)OCCCCCCCC(C)C)c1 | inactive | –
CC(C)(C)c1cc(CCC(=O)NN)cc(C(C)(C)C)c1O | inactive | –
Cc1cccc(C)c1C | inactive | –
CC(C)(CO)[N+](=O)[O-] | inactive | –

SMILES | outcome | AC50
Cc1cc(C2(c3cc(C)c(O)cc3C)OS(=O)(=O)c3ccccc32)c(C)cc1O | inactive | –
C=CC(C)(O)CCC=C(C)CCC=C(C)C (stereo not given) | – | 100 µM (active)
O=C(O)c1cccc(C(F)(F)F)c1 | inactive | –
Clc1nc(C(Cl)(Cl)Cl)c(Cl)c(Cl)c1Cl | inactive | –
CCCCC(CC)COCCC#N (stereo not given) | inactive | –
CC1=CCC(O)(C(C)C)CC1 (stereo not given) | inactive | –
NCCOCCO | inactive | –
O=C(O)CCSCCC(=O)O | inactive | –
FC1(F)C(F)(F)C(F)(F)C2(F)C(F)(C1(F)F)C(F)(F)C(F)(F)C1(F)C(F)(F)C(F)(F)C(F)(F)C(F)(F)C12F (stereo not given) | inactive | –
Clc1ccc(Cl)c(Cl)c1Cl | inactive | –
CC(C=O)Cc1ccc(C(C)C)cc1 (stereo not given) | inactive | –
CN1Cc2c(N)cccc2C(c2ccccc2)C1 (stereo not given) | inactive | –
CCN(CC)CCOC(=O)c1ccc(N)cc1 | inactive | –
CCOC(=S)SSC(=S)OCC | inactive | –
CSc1nnc(C(C)(C)C)c(=O)[nH]1 | inactive | –
CC(CCO)CCc1ccccc1 (stereo not given) | inactive | –
COc1ccc(NC(=O)CC(C)=O)cc1 | inactive | –
CCc1ccc(C=O)cc1 | inactive | –
CCCC[n+]1ccccc1 | inactive | –
CC[Si](OC(C)=O)(OC(C)=O)OC(C)=O | inactive | –
